Source: PubChem (National Center for Advancing Translational Sciences (NCATS))
The list is not random: actives were taken first. Their share in the collection is about 13%.
HCMV antiviral: qHTS Assay for inhibitors of the human cytomegalovirus (HCMV). HFF cells, HCMV-luciferase reporter, 72 h; stronger effect = lower value. AID 1259415, 2018. actives 4.5% (n = 410,000). activity change, negative = inhibition, % at 57.5 µM; in the data active means activity change below about -60%; inconclusive means no clear call, values can overlap the other calls; inactive means above about -39%
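Two compound doses tested in HFFs infected with HCMV-luciferase, MOI 1 PFU/cell, 72 h at 37C. Lysate luminescence read with OneGlo; data normalized against buffer-only and 10uM Salinomycin inhibitor controls.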
Pf growth 48h: Primary qHTS for delayed death inhibitors of the malarial parasite plastid, 48 hour incubation; P. falciparum luciferase growth in erythrocytes, 48 h; Potency, µM (highest dose often 28.7 µM), inactives show at the highest dose activity change, negative = inhibition, usual class: inhibitors; actives 5.9% (n = 310,000); AID 504832, 2011; further: potency means the concentration at half of the fitted maximal effect
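Here the parasites carry a stable luciferase gene and grow inside erythrocytes in Albumax-based RPMI medium with compound for one erythrocytic cycle. Activity is scored as loss of luminescent signal.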
Pf growth 96h: Primary qHTS for delayed death inhibitors of the malarial parasite plastid, 96 hour incubation; P. falciparum luciferase reporter growth, 96 h; actives 6.9% (n = 320,000); Potency, µM (top dose mostly 28.7 µM), without a hit: at the top dose activity change, negative = inhibition, hits mostly inhibitors; AID 504834, 2011; further: potency means the concentration at half of the fitted maximal effect
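Parasite growth measured via integrated firefly luciferase reporter in P. falciparum. Infected erythrocytes at 2% hematocrit, 0.05% parasitemia final were treated 96 hours at 37 C under 5% CO2, and luminescence was read.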
HCV inh: qHTS Assay for Inhibitors of Hepatitis C Virus (HCV). Huh7.5.1 HCVcc-Cre infection, luciferase reporter, 44 h. Potency, µM (series often up to 41.8 µM), inactives show at the top dose activity change, negative = inhibition, usual class: inhibitors. actives 3.4% (n = 340,000). AID 651820, 2012; further: potency means the concentration at half of the fitted maximal effect
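Seed cells (1,000/well) for 4 h; treat with compound and infect with HCVcc-Cre, moi about 0.5. Incubate 44 h, then detect luciferase activity.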
* = called active by the depositor; ? = inconclusive; . = no result shown. Unless noted, the call rests on the fitted dose curve; in most records, active means well fitted inhibition curve with a large enough effect; inconclusive means small, poorly fitted or top-dose-only effect, or another doubt; inactive means no such curve, though single readings can be large or run the other way. On the % scale 0 is the no-effect control and ±100 the full control effect.

SMILES	HCMV antiviral	Pf growth 48h	Pf growth 96h	HCV inh
Cc1ccc2ncc(C(=O)N3CCN(c4ccccc4F)CC3)c(=O)n2c1	12.5	.	.	.
CCOc1ccc(NS(=O)(=O)c2ccc(NS(=O)(=O)c3cccs3)cc2)cc1	24.3	23.6%	21.6%	8.4%
O=C1NC(Cc2ccccc2)c2nc3cc(Cl)ccc3c(=O)n2-c2ncccc21 (stereo not drawn)	-67.0*	.	.	.
Nc1nc(=S)c2ncn(C3OC(CO)C(O)C3O)c2[nH]1 (stereo not drawn)	-10.5	4.0%	0.1%	-24.1%
Cn1cc(C(=O)NCCN2CCN(c3cccc(Cl)c3)CC2)c2c3ccccc3n(C)c2c1=O	-7.5	1.04µM*	?	0.7%
Cc1cc(C(=O)COC(=O)C2=COCCO2)c(C)n1-c1ccc2c(c1)OCO2	13.3	.	25.1%	-16.6%
Cc1cc(-n2c(C)cc(C(=O)COc3ccccc3[N+](=O)[O-])c2C)no1	12.8	?	?	-27.0%
CCN1c2ccccc2NC2C1C(C(C)=O)C(=O)N2c1ccc(Cl)cc1 (stereo not drawn)	32.8	13.1µM*	-102.0%	10µM*
Cc1cccc(/C(N)=N/OC(=O)Cc2cccc3ccccc23)c1	-20.4	-25.3%	?	3.0%
CC(C)c1ccc(NC(=O)c2cc(-c3cc(F)ccc3OCC3CCCO3)n[nH]2)cc1 (stereo not drawn)	-39.9	.	.	.
CC(C)c1cccc(-c2csc(C(C)(O)c3ccc(F)c(F)c3)n2)c1 (stereo not drawn)	-77.4*	.	.	.
CC(=O)c1c(C(C)=O)c(C)n(-c2ccc(C)c(NC(=O)c3ccccc3Cl)c2)c1C	-26.8	?	2.94µM*	.
Cc1ccccc1NC(=O)CSc1nc2ncc(Cl)cc2[nH]1	-12.9	17.1%	32.2%	-11.4%
COc1ccc(-c2cn3nc(N4CCCC(C(=O)Nc5cccc(Cl)c5C)C4)sc3n2)cc1 (stereo not drawn)	0.0	.	.	.
COc1cccc(C2C(C(=O)Nc3ccc(C)cc3C)=C(C)Nc3c(C(=O)Nc4cccc(C)c4)cnn32)c1OC (stereo not drawn)	-7.8	.	.	.
CCOC(=O)N1CCN(S(=O)(=O)c2ccc(C(=O)N(CCCN(C)C)c3nc4ccc(CC)cc4s3)cc2)CC1	-62.1*	6.57µM*	?	?
COc1cc([C@@H]2CC=C(C(=O)O)[C@H](c3ccc(F)cc3)N2S(=O)(=O)c2ccc(C)cc2)cc(OC)c1OC	7.9	3.29µM*	1.85µM*	31.0%
COc1ccc(-c2n[nH]c3c2C(c2ccc(OC)c(OC)c2)N(c2ccccc2)C3=O)cc1 (stereo not drawn)	17.7	.	0.117µM*	18.3%
CCCCCCCNC(=O)C1(CC2CC(c3ccc(Cl)cc3)=NO2)CCN(C(=O)c2cc(OCC)c(OCC)c(OCC)c2)CC1 (stereo not drawn)	170.7	1.17µM*	0.329µM*	-9.1%
Cc1ccccc1C([O-])=Nc1ccc[n+](-c2nc3ccccc3nc2NS(=O)(=O)c2ccccc2)c1	.	?	11.7µM*	6.2%
N#CC1=C(SCC(=O)c2ccccc2)NC2=C(C(=O)CCC2)C1c1ccco1 (stereo not drawn)	106.1	?	81.7%	11.2µM*
O=C(NC1CCN(C(=O)N2c3ccccc3Sc3ccccc32)CC1)c1ccco1	?	1.65µM*	?	?
COc1ccc(S(=O)(=O)NCc2cccnc2)cc1C(=O)NC1CCCCC1	39.3	-1.4%	1.4%	.
CCN(C(=O)CSc1nc2ccccc2n1Cc1ccc(F)cc1Cl)c1ccccc1	-12.0	.	.	.
CCN(C(=O)c1cc(S(=O)(=O)N2CCc3ccccc32)cn1C)c1ccccc1	-10.2	-4.2%	0.0%	-30.0%
SMILES	HCMV antiviral	Pf growth 48h	Pf growth 96h	HCV inh
COc1ccc(CCNC(=O)c2ccc3c(c2)ncn3-c2ccc(C(C)C)cc2)cc1OC	-31.9	.	.	.
Cc1ccc(NC(=O)c2sc3ncn(CC(=O)N4CCOCC4)c(=O)c3c2C)c(Br)c1	64.7	17.8%	11.7µM*	?
CCN(CC)c1ccc(C(=O)NCc2ccc3c(c2)CCN3C(=O)c2ccccc2)cc1	-13.6	.	.	.
O=C(N/N=C/c1cccs1)c1cc(C2CC2)nc2ccccc12	-21.9	16.0%	-6.3%	?
COC(=O)c1ccccc1CON1C(=O)C(C)(C)N(OCc2ccccc2C(=O)OC)C(=O)C1(C)C	8.9	?	?	14.1µM*
O=C(N/N=C/c1ccc(O)cc1)c1cc(-c2ccccc2)nc2ccccc12	-76.5*	15.7%	1.2%	-14.1%
COc1ccc(OC)c(CNC(=O)c2ccc(-c3nc(CSc4ccccc4)c(C)o3)cc2)c1	10.9	.	.	.
C=C(C)COc1ccc(-c2[nH]ncc2Oc2ccccc2OC)c(O)c1	7.9	13.1µM*	11.2%	?
Cc1csc(NC(=O)c2cnccn2)n1	44.3	141.8%	.	23.5%
CC1(C)Oc2ccc3ccc(=O)oc3c2[C@@H](O)[C@H]1O	-23.7	29.3%	30.8%	3.16µM*
COc1cccc2c(=O)cc(C)n(CC(=O)Nc3cccc(C)c3)c12	?	?	-21.8%	8.91µM*
